# Source: PubChem BioAssay (EPA / NIEHS)
# Several values for one entry are separate records, joined by “and”; a condition that tells them apart may be missing. Equal entries are not always repeated. Inconclusive results are not listed. More than one record can exist for a structure, and the calls need not agree. Activity calls are given as the source filed them. Rule for the calls, unless noted: active = hit-call score of the fitted dose curve at least 0.9, where 1 is the maximum; inactive = score below 0.9.
# Tests used:
# [1] = BSK_BT_Bcell_Proliferation: Viability Assessment in the BioMAP Diversity Plus: BT Assay for B cell Proliferation (AID 2284227); conditions: primary human B cells with PBMC
# Summary of the method: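 Using a human primary B cell–PBMC co-culture, the assay measures total protein by sulforhodamine B absorbance as a gauge of proliferation after 72 h. Analysis followed the positive fitting direction with DMSO as baseline.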
# [2] = read-out: Interleukin 6 (IL6), IL6 (gene 3569); assay: BSK_BT_xIL6: BioMAP Diversity Plus: BT Assay for Interleukin 6 (IL6) Biomarker Activity (AID 2284228); conditions: primary human B cells with PBMC
# Summary of the method: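 Secreted IL-6 in the primary human B cell plus PBMC system, measured by Luminex at 24 h post-chemical, DMSO as baseline. Alamar Blue viability: 75,000 cells/well, chemical 1 h before SEB/TSST-1 (20 ng/mL each), 90 h, then 6 h dye.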
# [3] = read-out: Interleukin 17A (IL17A), IL17A (gene 3605); assay: BSK_BT_xIL17A: BioMAP Diversity Plus: BT Assay for Interleukin 17A (IL17A) Biomarker Activity (AID 2284229); conditions: primary human B cells with PBMC
# Summary of the method: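 Luminex xMAP quantification of secreted IL-17A after 24 h chemical exposure of a primary human B cell/PBMC co-culture. Signal increases fitted relative to DMSO negative control.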
# [4] = read-out: Tumor necrosis factor (Homo sapiens) (UniProt P01375); assay: BSK_BT_xTNFa: BioMAP Diversity Plus: BT Assay for Tumor necrosis factor alpha (TNF-alpha) Biomarker Activity (AID 2284230); conditions: primary human B cells with PBMC
# Summary of the method: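 Endpoint derived in the positive direction versus DMSO vehicle. Cells: B cells together with PBMC, exposed 24 h before TNF-alpha in the medium was read on the Luminex xMAP platform.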
# [5] = read-out: Vascular cell adhesion molecule 1 (VCAM1), VCAM1 (gene 7412); assay: BSK_MyoF_VCAM1: BioMAP Diversity Plus: MyoF Assay for Vascular cell adhesion molecule 1 (VCAM1) Biomarker Activity (AID 2284231); conditions: primary human lung fibroblasts
# Summary of the method: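 ELISA readout of VCAM-1 on human lung fibroblast cultures 24 hours after dosing, analyzed for signal gain relative to DMSO. Overt cytotoxicity was checked by sulforhodamine B total-protein staining in parallel cultures.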
# [6] = read-out: Collagen I, COL1A1 (gene 1277); assay: BSK_MyoF_CollagenI: BioMAP Diversity Plus: MyoF Assay for Collagen I Biomarker Activity (AID 2284238); conditions: primary human lung fibroblasts
# Summary of the method: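 Collagen I levels measured by ELISA on human lung fibroblast cultures 24 h post-dosing, with curve fitting in the positive direction relative to DMSO; SRB staining of parallel wells marked cytotoxicity.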
# [7] = read-out: Collagen III, COL3A1 (gene 1281); assay: BSK_MyoF_CollagenIII: BioMAP Diversity Plus: MyoF Assay for Collagen III Biomarker Activity (AID 2284239); conditions: primary human lung fibroblasts
# Summary of the method: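 Collagen III biomarker quantified by ELISA in human lung fibroblast cultures 24 h after dosing. Activity fitted in the positive direction against DMSO as baseline.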
# [8] = CCTE_Mundy_HCI_hNP1_Casp3_7: CCTE's Caspase-Glo 3/7 Assay in human neuroprogenitor cells for Apoptosis, Mundy Lab (AID 2284240)
# Summary of the method: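 Luminescent caspase-3/7 readout, 26.5 h post-dose, in human neural progenitor cells from WA09 embryonic stem cells. Cells grew 40–44 h at 37 °C, 5% CO2 before chemical addition. Activity analysed as signal increase over DMSO baseline.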
# [9] = CCTE_Mundy_HCI_hNP1_CellTiter: CCTE's Cell Titer-Glo 2 Assay in human neuroprogenitor cells for Viability, Mundy Lab (AID 2284241; active = hit-call score of the fitted dose curve at least 0.9, where 1 is the maximum)
# Summary of the method: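 Viability read as luminescent ATP content (CellTiter-Glo, 30 min room temperature) twenty-four hours after dosing, relative to DMSO. Cells: WA09-derived hNP1 neuroprogenitors on poly-L-ornithine/laminin, plated 40 to 44 hours before chemical.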
# [10] = read-out: Interleukin 17F (IL17F), IL17F (gene 112744); assay: BSK_BT_xIL17F: BioMAP Diversity Plus: BT Assay for Interleukin 17F (IL17F) Biomarker Activity (AID 2284243); conditions: primary human B cells with PBMC
# Summary of the method: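 Human B cells co-cultured with PBMC; secreted IL-17F quantified by LumineX xMAP 24 hours after chemical dosing. Activity fitted in the positive direction against DMSO negative control as baseline.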
# [11] = read-out: Actin alpha 1 (ACTA1), ACTA1 (gene 58); assay: BSK_MyoF_ACTA1: BioMAP Diversity Plus: MyoF Assay for Actin alpha 1 (ACTA1) Biomarker Activity (AID 2284244); conditions: primary human lung fibroblasts
# Summary of the method: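 Human lung fibroblast (MyoF system) cultures dosed with test chemical; alpha-SMA measured by ELISA 24 h after dosing, normalized to DMSO control. Cytotoxicity tracked in parallel cultures by SRB total-protein staining.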
# [12] = read-out: Interleukin 2 (IL2), IL2 (gene 3558); assay: BSK_BT_xIL2: BioMAP Diversity Plus: BT Assay for Interleukin 2 (IL2) Biomarker Activity (AID 2284245); conditions: primary human B cells with PBMC
# Summary of the method: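 Human B cell plus PBMC co-culture, 24 h after chemical dosing; secreted IL-2 quantified by Luminex xMAP multiplex, fitted for signal gain against DMSO baseline.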
# [13] = read-out: Basic fibroblast growth factor (bFGF), FGF2 (gene 2247); assay: BSK_MyoF_bFGF: BioMAP Diversity Plus: MyoF Assay for Basic fibroblast growth factor (bFGF) Biomarker Activity (AID 2284246); conditions: primary human lung fibroblasts
# Summary of the method: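 Human lung fibroblast cultures were dosed and measured 24 h later in 96-well format. bFGF biomarker levels quantified by ELISA, with activity fitted in the positive direction against DMSO.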
# [14] = read-out: Collagen IV, COL4A1 (gene 1282); assay: BSK_MyoF_CollagenIV: BioMAP Diversity Plus: MyoF Assay for Collagen IV Biomarker Activity (AID 2284247); conditions: primary human lung fibroblasts
# Summary of the method: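 Primary human lung fibroblasts (MyoF system) dosed 24 h; Collagen IV measured by ELISA. Activity fitted in positive direction against DMSO; cytotoxicity tracked by SRB total-protein staining in parallel cultures.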
# [15] = CCTE_Mundy_HCI_Cortical_NOG_NeuronCount: CCTE's Neurite Outgrowth Assay in rat cortical cells for Neuron Count, Mundy Lab (AID 2284236; active = hit-call score of the fitted dose curve at least 0.9, where 1 is the maximum;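 note: neurons counted by imaging betaIII-tubulin and Hoechst stained cortical cells; cells exposed to compound for about 48 hours before fixation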)
# Summary of the method: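 Read-out: neuron number by high-content imaging of betaIII-tubulin (Alexa Fluor-488) and Hoechst-labelled rat primary cortical cells.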
# [16] = CCTE_Mundy_HCI_Cortical_NOG_BPCount: CCTE's Neurite Outgrowth Assay in rat cortical cells for Branch Point Count, Mundy Lab (AID 2284237);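 for AC50: branch points counted about two days after chemical exposure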
# Summary of the method: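 Measured 50.33 h after dosing, this morphology endpoint uses rat primary cortical cultures labelled for betaIII-tubulin. Branch points are quantified by high-content imaging, with DMSO as negative control and baseline.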
# [17] = CCTE_Mundy_HCI_Cortical_Synap_Neur_Matur_NeuronCount: CCTE's Synaptogenesis and Neurite Maturation Assay in rat cortical cells for Neuron Count, Mundy Lab (AID 2284242; active = hit-call score of the fitted dose curve at least 0.9, where 1 is the maximum;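 note: hits reduce neuron count versus DMSO baseline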)
# Summary of the method: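 Rat primary cortical cells, AraC added at DIV 5, dosed with media change from DIV 7 to DIV 12. Fixed, Hoechst-stained and immunolabelled for MAP2 and synaptophysin; neuron number counted by high-content imaging, loss fitted versus DMSO.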
# [18] = UKN2_HCS_IMR90_cell_viability: Viability Assessment in the University of Konstanz (UKN) Leist Lab Neural Crest Cell Migration Assay in human induced IMR90 Pluripotent Stem Cells (UKN2) (AID 2284233);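 note: viability of neural crest cells differentiated from IMR90 iPSC measured by calcein-AM fluorescence imaging; cells exposed to compound for 24 h after a 24 h migration phase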
# Summary of the method: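 Neural crest cells derived from IMR90 iPSC migrate into a stopper-free zone for 24 h in EGF/FGF medium, then are exposed to compound for 24 h. Viability assessed by calcein-AM and Hoechst staining with high-content imaging, fitted bidirectionally versus DMSO.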
# Sequence of Tumor necrosis factor (Homo sapiens) (P01375 whole entry, looked up): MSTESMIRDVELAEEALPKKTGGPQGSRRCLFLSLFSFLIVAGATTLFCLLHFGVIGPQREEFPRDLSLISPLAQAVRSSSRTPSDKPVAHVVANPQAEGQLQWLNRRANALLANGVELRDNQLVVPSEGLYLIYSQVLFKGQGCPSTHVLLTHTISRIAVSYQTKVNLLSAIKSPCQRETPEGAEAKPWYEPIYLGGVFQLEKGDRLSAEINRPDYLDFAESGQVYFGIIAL
compound,measurement,setting,value
O=C(O)C(F)(F)OC(F)(F)C(F)(F)OC(F)(F)C(=O)O,outcome,[1],inactive
same,outcome,[2],inactive
same,outcome,[3],inactive
same,outcome,[4],inactive
same,outcome,[5],inactive
same,outcome,[6],inactive
same,outcome,[7],inactive
same,outcome,[8],inactive
same,outcome,[9],inactive
same,outcome,[10],inactive
same,outcome,[11],inactive
same,outcome,[12],inactive
same,outcome,[13],inactive
same,outcome,[14],inactive
CCOP(=S)(NC(C)C)Oc1ccccc1C(=O)OC(C)C (stereo not given),outcome,[1],inactive
same,AC50,[2],14.3 µM (active)
same,outcome,[3],inactive
same,outcome,[4],inactive
same,outcome,[5],inactive
same,outcome,[6],inactive
same,outcome,[7],inactive
same,AC50,[10],28.7 µM (active)
same,outcome,[11],inactive
same,AC50,[12],20 µM (active)
same,outcome,[13],inactive
same,outcome,[14],inactive
CCOP(=S)(OCC)SCn1nnc2ccccc2c1=O,outcome,[1],inactive
same,outcome,[2],inactive
same,outcome,[3],inactive
same,outcome,[4],inactive
same,outcome,[5],inactive
same,outcome,[6],inactive
same,outcome,[7],inactive
same,AC50,[10],24 µM (active)
same,outcome,[11],inactive
same,outcome,[12],inactive
same,outcome,[13],inactive
same,outcome,[14],inactive
CCOP(=S)(OCC)SCS(=O)(=O)CC,outcome,[1],inactive
same,outcome,[2],inactive
same,outcome,[3],inactive
same,outcome,[4],inactive
same,outcome,[5],inactive
same,outcome,[6],inactive
same,outcome,[7],inactive
same,outcome,[10],inactive
same,outcome,[11],inactive
same,outcome,[12],inactive
same,outcome,[13],inactive
same,outcome,[14],inactive
Cc1ccc2c(c1N)C(=O)c1ccccc1C2=O,outcome,[1],inactive
same,AC50,[2],0.144 µM (active)
same,outcome,[3],inactive
same,AC50,[4],20 µM (active)
same,outcome,[5],inactive
same,outcome,[6],inactive
same,AC50,[7],1.43 µM (active)
same,AC50,[10],20 µM (active)
same,outcome,[11],inactive
same,outcome,[12],inactive
same,outcome,[13],inactive
same,outcome,[14],inactive
CC(C)(C)c1ccccc1OP(=O)(Oc1ccccc1)Oc1ccccc1,AC50,[1],28.6 µM (active)
same,AC50,[2],29.2 µM (active)
same,AC50,[3],24 µM (active)
same,AC50,[4],36.7 µM (active)
same,AC50,[5],33.7 µM (active)
same,AC50,[15],26.2 µM (active)
same,AC50,[16],17.5 µM (active)
same,AC50,[6],28.3 µM (active)
same,AC50,[7],25.2 µM (active)
same,AC50,[17],3.09 µM (active)
same,AC50,[10],29 µM (active)
same,AC50,[11],20 µM (active)
same,AC50,[12],28.2 µM (active)
same,outcome,[13],inactive
same,outcome,[14],inactive
O=C(O)C=CC(F)(C(F)(F)F)C(F)(F)F,outcome,[1],inactive
same,outcome,[2],inactive
same,outcome,[3],inactive
same,outcome,[4],inactive
same,outcome,[5],inactive
same,outcome,[6],inactive
same,outcome,[7],inactive
same,outcome,[8],inactive
same,outcome,[9],inactive
same,AC50,[10],0.219 µM (active)
same,outcome,[10],inactive
same,outcome,[11],inactive
same,outcome,[12],inactive
same,outcome,[13],inactive
same,outcome,[14],inactive
O=S(=O)(F)C(F)(F)C(F)(F)C(F)(F)C(F)(F)C(F)(F)C(F)(F)C(F)(F)C(F)(F)F,outcome,[1],inactive
same,outcome,[2],inactive
same,outcome,[3],inactive
same,outcome,[4],inactive
same,outcome,[5],inactive
same,outcome,[6],inactive
same,outcome,[7],inactive
same,outcome,[10],inactive
same,outcome,[11],inactive
same,outcome,[12],inactive
same,outcome,[13],inactive
same,outcome,[14],inactive
CC(C)Nc1ccc(Nc2ccccc2)cc1,AC50,[1],2.3 µM (active)
same,AC50,[2],4.22 µM (active)
same,AC50,[3],3.17 µM (active)
same,AC50,[4],5 µM (active)
same,AC50,[5],20 µM (active)
same,AC50,[6],26 µM (active)
same,AC50,[7],20 µM (active)
same,AC50,[10],4.55 µM (active)
same,AC50,[11],22.7 µM (active)
same,AC50,[12],5.05 µM (active)
same,AC50,[13],30.5 µM (active)
same,AC50,[14],20 µM (active)
C=CC(=O)OCC(F)(F)C(F)F,AC50,[1],22.3 µM (active) and 36.2 µM (active)
same,AC50,[2],34.1 µM (active) and 31.7 µM (active)
same,AC50,[3],30 µM (active) and 31.8 µM (active)
same,AC50,[4],30 µM (active) and 29.8 µM (active)
same,AC50,[5],44.1 µM (active) and 32.7 µM (active)
same,AC50,[6],46.7 µM (active) and 44.9 µM (active)
same,AC50,[7],48.7 µM (active)
same,outcome,[7],inactive
same,outcome,[8],inactive
same,outcome,[9],inactive
same,AC50,[10],12.4 µM (active) and 21.8 µM (active)
same,AC50,[11],48.8 µM (active) and 46.5 µM (active)
same,AC50,[12],30.6 µM (active) and 34.5 µM (active)
same,outcome,[13],inactive
same,AC50,[14],45.7 µM (active)
same,outcome,[14],inactive
Nc1ccc([N+](=O)[O-])cc1Cl,outcome,[1],inactive
same,outcome,[2],inactive
same,outcome,[3],inactive
same,outcome,[4],inactive
same,outcome,[5],inactive
same,outcome,[6],inactive
same,outcome,[7],inactive
same,outcome,[10],inactive
same,outcome,[11],inactive
same,outcome,[12],inactive
same,outcome,[13],inactive
same,outcome,[14],inactive
O=C(O)C(F)(OC(F)(F)C(F)(F)C(F)(F)F)C(F)(F)F (stereo not given),AC50,[1],220 nM (active) and 291 nM (active)
same,outcome,[1],inactive
same,outcome,[2],inactive
same,outcome,[3],inactive
same,AC50,[4],6.18 µM (active)
same,outcome,[4],inactive
same,outcome,[5],inactive
same,outcome,[18],inactive
same,outcome,[16],inactive
same,outcome,[6],inactive
same,outcome,[7],inactive
same,outcome,[8],inactive
same,outcome,[9],inactive
same,AC50,[17],6.27 µM (active)
same,outcome,[10],inactive
same,outcome,[11],inactive
same,outcome,[12],inactive
same,outcome,[13],inactive
same,outcome,[14],inactive
NC(=O)C(F)(F)C(F)(F)F,outcome,[1],inactive
same,outcome,[2],inactive
same,outcome,[3],inactive
same,outcome,[4],inactive
same,outcome,[5],inactive
same,outcome,[6],inactive
same,outcome,[7],inactive
same,outcome,[10],inactive
same,outcome,[11],inactive
same,outcome,[12],inactive
same,outcome,[13],inactive
same,outcome,[14],inactive
